# Structures can show the parent of a compound that is named as a salt.
# Assays:
# Details in all cases: 10 µM; exposure time 6 h
# [1] = test system: Danio rerio larvae (5 dpf); experiment: difference in excitability vs DMSO (percentage points); higher = more excitable than DMSO
# Summary of the method: (§1)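 In 96-well plates, 48 wild-type zebrafish larvae aged 5 dpf per compound received 100 µL egg water with library compound at 10 µM final for 6 h. Three hours into this, a 3-h programme of moving lines and 100 ms, 400Hz tones ran at 28.5 ℃ while plates were photographed every 6 s. Z-LaP Tracker scored the behaviours, and each is given as the compound mean minus the vehicle control mean in percentage points.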
# [2] = test system: Danio rerio larvae (5 dpf); experiment: difference in startle response vs DMSO (percentage points); higher = stronger startle than DMSO
# Summary of the method: as §1
# [3] = test system: Danio rerio larvae (5 dpf); experiment: difference in activity during first hour vs DMSO (percentage points); higher = more activity than DMSO
# Summary of the method: as §1
# [4] = test system: Danio rerio larvae (5 dpf); experiment: difference in habituation to acoustic stimuli vs DMSO (percentage points); higher = more habituation than DMSO
# Summary of the method: as §1
# [5] = test system: Danio rerio larvae (5 dpf); experiment: difference in combined optomotor response to red, green and blue moving lines vs DMSO (percentage points); higher = stronger optomotor response than DMSO
# Summary of the method: as §1
SMILES,difference in excitability [1],difference in startle response [2],difference in activity during first hour [3],difference in habituation to acoustic stimuli [4],difference [5]
CCOc1ccc(Cc2cc([C@]34OC[C@](CO)(O3)[C@@H](O)[C@H](O)[C@H]4O)ccc2Cl)cc1 [Ertugliflozin],0.00277,-5.35,3.38,4.89,1.51
CN(Cc1cnc2nc(N)nc(N)c2n1)c1ccc(C(=O)N[C@@H](CCC(=O)O)C(=O)O)cc1 [Methotrexate (hydrate)],9.03,7.54,-9.02,-0.271,3.11
O=c1ccn([C@@H]2O[C@H](CO)[C@@H](O)[C@H]2O)c(=O)[nH]1 [Uridine],-2.47,-2.07,11.4,-2.41,1.41
CN1CC(=O)N2[C@H](c3ccc4c(c3)OCO4)c3[nH]c4ccccc4c3C[C@@H]2C1=O [Tadalafil],3.64,1.33,0.0422,3.67,6.23
CCC(=O)O[C@]1(C(=O)CCl)[C@@H](C)C[C@H]2[C@@H]3CCC4=CC(=O)C=C[C@]4(C)[C@@]3(F)[C@@H](O)C[C@@]21C [Clobetasol Propionate],2.04,-8.98,19.3,0.438,4.92
CC(=O)NO [Acetohydroxamic Acid],12,9,-12.9,3.36,-4.35
O=C1CN2Cc3c(ccc(Cl)c3Cl)N=C2N1 [Anagrelide (hydrochloride)],11.5,-3.44,-9.48,7.77,3.07
N#Cc1ccc2[nH]cc(CCCCN3CCN(c4ccc5oc(C(N)=O)cc5c4)CC3)c2c1 [Vilazodone (hydrochloride)],12.6,-3.13,-16.6,-3.2,-4.96
Nc1ccn([C@@H]2O[C@H](CO)[C@@H](O)[C@@H]2O)c(=O)n1 [Cytarabine],1.17,-0.992,-3.96,-4.77,3.66
CC(=O)OCC[N+](C)(C)C [Acetylcholine (chloride)],5.65,0.34,-8.36,2.23,-4.37
COC[C@H]1C[C@@H](c2nc(-c3ccc4c(c3)COc3cc5c(ccc6nc([C@@H]7CC[C@H](C)N7C(=O)[C@@H](NC(=O)OC)C(C)C)[nH]c65)cc3-4)c[nH]2)N(C(=O)[C@H](NC(=O)OC)c2ccccc2)C1 [Velpatasvir],10.1,2.08,2,-1.59,0.589
C#Cc1cccc(Nc2ncnc3cc(OCCOC)c(OCCOC)cc23)c1 [Erlotinib],4.3,-6.74,-6.91,-0.321,-4.8
CO[C@@H]1[C@H](N(C)C(=O)c2ccccc2)C[C@H]2O[C@]1(C)n1c3ccccc3c3c4c(c5c6ccccc6n2c5c31)C(=O)NC4,-5.3,-4.96,4.11,8.1,0.314
CC1=Nc2ccc(Cl)cc2S(=O)(=O)N1 [Diazoxide],-4.99,1.05,4.03,-3.84,5.23
COc1ccc2[nH]c([S@@+]([O-])Cc3ncc(C)c(OC)c3C)nc2c1 [Esomeprazole Magnesium],8.33,7.11,4.64,-0.745,5.95
C#C[C@]1(O)CC[C@H]2[C@@H]3CCc4cc(O)ccc4[C@H]3CC[C@@]21C [Ethynyl Estradiol],3.58,-3.27,-24,-11,-17.5
CS(=O)(=O)OCCCCOS(C)(=O)=O [Busulfan],1.08,2.56,2.59,2.63,3.07
CCCCCCCN(CC)CCCC(O)c1ccc(NS(C)(=O)=O)cc1 (racemic) [(±)-Ibutilide (hemifumarate)],17.7,1.14,-7.19,6.3,-6.18
Cn1c(=O)cc(N2CCC[C@@H](N)C2)n(Cc2ccccc2C#N)c1=O [Alogliptin (benzoate salt)],9.09,5.66,10.7,-0.862,0.5
CCCCC1=NC2(CCCC2)C(=O)N1Cc1ccc(-c2ccccc2-c2nnn[nH]2)cc1 [Irbesartan],5.86,-3.98,6.09,-4.93,5.61
CC(CN1c2ccccc2Sc2ccccc21)N(C)C (stereo not given) [Promethazine (hydrochloride)],7.65,-2.21,16.6,-3.09,4.32
C#C[C@]1(O)CC[C@H]2[C@@H]3CCC4=CC(=O)CC[C@@H]4[C@H]3CC[C@@]21C [Norethindrone],4.84,-3.95,-0.842,2.6,11.2
O=c1ccc2ccc(OCCCCN3CCN(c4cccc5sccc45)CC3)cc2[nH]1 [Brexpiprazole],13.2,-1.39,25.4,-17.4,-9.77
CCN1C(=O)NC(c2ccccc2)C1=O (stereo not given) [Ethotoin],-4.35,11.7,-2.99,0.909,-3.6
CCCc1nc(C)c2c(=O)nc(-c3cc(S(=O)(=O)N4CCN(CC)CC4)ccc3OCC)[nH]n12 [Vardenafil (hydrochloride hydrate)],4.29,1.36,0.203,5.85,12.9

# Reference: the supplement of paper PMC10515830
